This note sets out measurements from PubChem BioAssay.

Experiment [1] is described as follows: inhibitors of TNFa-induced NFkB p65 translocation, primary screen, imaging, HUVEC, MLSMR starter and 10KST1 sets (AID 438;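 active = inhibition above 20% together with a positive visual image hit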;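 note: compound added about 3h40 before a 20 min TNFalpha stimulation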;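 for inhibition: signal is the nuclear over cytoplasmic p65 intensity ratio per well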). The note with it: HUVEC TNFa-induced p65 nuclear translocation; cell count: measured here: nuclei count (cytotoxicity indicator), at 2.08 µM; inhibition: at 2 µM, stronger effect = higher value, 0% TNFa-plus-vehicle, 100% no-TNFa wells.
A short description of experiment [2]: reduction of polyQ htt aggregates in cells – imaging, exon1htt(103Q)mCFP cells, high-content imaging, primary screen (AID 483;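 active = visual image review flags a hit and inhibition of aggregation exceeds 20%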;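 note: compound exposure lasted 3 days before fixation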;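 for nuclei count: percent of the per-plate median nuclei count of sample wells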). The conditions noted are these: exon1htt(103Q)mCFP cell line, aggregate imaging, at 2 µM; inhibition of aggregation: stronger effect = higher value; nuclei count: measured here: cell count, toxicity.
A short description of experiment [3]: endothelial E-selectin expression blockers – imaging, HUVEC, immunofluorescence, MLSMR starter and 10KST1 sets, primary screen (AID 487;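 active = visually confirmed hit in the image check and inhibition above 20%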;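 for inhibition: signal is fraction of cell area covered by stained E-selectin grains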;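 for nuclei count: 100% = median nuclei count of all wells on the same plate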). The note with it: HUVEC TNFalpha-induced E-selectin immunofluorescence imaging, at 2 µM; inhibition: stronger effect = higher value; nuclei count: measured here: cell number, toxicity.
The target of experiment [4] is Voltage-gated potassium channel subunit beta-2 (Rattus norvegicus) (UniProt P62483). As to the kind of experiment: inhibitors of rat Kvbeta2 reductase activity – biochemical, NADPH fluorescence, primary screen (AID 622;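 active = fluorescence slope higher than the sample average by over 3 SD, cut at about -0.22 in these data, passing the limit was not always enough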;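 note: slope of raw intensity against log time taken from 70 to 1610 s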). The conditions noted are these: recombinant KvBeta, 4-cyanobenzaldehyde reduction, at 10 µM, stronger effect = higher value.
Chain of Voltage-gated potassium channel subunit beta-2 (Rattus norvegicus) (P62483 whole entry, looked up): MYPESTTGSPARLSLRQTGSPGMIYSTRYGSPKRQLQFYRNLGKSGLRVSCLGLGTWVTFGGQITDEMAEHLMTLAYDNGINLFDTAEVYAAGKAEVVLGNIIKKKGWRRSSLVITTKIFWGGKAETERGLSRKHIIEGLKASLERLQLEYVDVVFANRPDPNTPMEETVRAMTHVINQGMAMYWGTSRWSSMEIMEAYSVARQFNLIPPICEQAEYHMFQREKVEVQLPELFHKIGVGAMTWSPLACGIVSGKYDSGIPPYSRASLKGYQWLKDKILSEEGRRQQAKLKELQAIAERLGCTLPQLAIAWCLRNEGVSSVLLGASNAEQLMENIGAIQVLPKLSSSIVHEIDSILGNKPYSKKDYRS
For experiment [5] the target is unchanged. Briefly: enhancers of rat Kvbeta2 NADPH turnover – biochemical, NADPH fluorescence, primary screen (AID 623;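 active = NADPH fluorescence slope more negative than the mean of all samples by about 3 SD, 99.7% confidence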;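 note: fluorescence intensity change per second fitted from 20 to 320 s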). The conditions noted are these: Recombinant KvBeta, NADPH fluorescence decrease slope, 10 min; at 10 µM; stronger effect = lower value.
In experiment [6] the target is Alpha-2C adrenergic receptor (Homo sapiens) (UniProt P18825). As to the kind of experiment: compounds altering alpha2C-coupled GIRK flux – cell-based, HEK293 alpha2C/GIRK1/2, thallium flux, primary screen (AID 624;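 active = fluorescence slope after compound addition differing from the mean of all screened samples at 99.7% confidence, in either direction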;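 note: slope of fluorescence ratio to pre-addition baseline per second over 15 to 24 s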). The conditions noted are these: thallium flux BTC fluorescence, at 10 µM, actives lie on both sides.
Chain of Alpha-2C adrenergic receptor (Homo sapiens) (P18825 whole entry, looked up): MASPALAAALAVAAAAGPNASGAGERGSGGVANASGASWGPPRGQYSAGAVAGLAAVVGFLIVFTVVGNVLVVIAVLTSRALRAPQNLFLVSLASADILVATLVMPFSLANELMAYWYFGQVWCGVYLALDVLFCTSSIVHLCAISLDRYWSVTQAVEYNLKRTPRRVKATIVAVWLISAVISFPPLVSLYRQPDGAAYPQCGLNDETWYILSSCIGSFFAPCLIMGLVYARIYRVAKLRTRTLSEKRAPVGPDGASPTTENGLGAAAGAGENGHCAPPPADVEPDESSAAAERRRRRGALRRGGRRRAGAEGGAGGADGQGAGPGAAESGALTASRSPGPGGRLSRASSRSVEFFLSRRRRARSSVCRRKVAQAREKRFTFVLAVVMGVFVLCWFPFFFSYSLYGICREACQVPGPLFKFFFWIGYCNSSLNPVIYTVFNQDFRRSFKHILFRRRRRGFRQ
Experiment [7] can be described thus: blockers of RIG-like receptor reporter activation – cell-based, Sendai virus stimulus, luciferase, 10K MLSCN set, TLR/RLR signaling modifier project, primary screen (AID 602276).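 Note: firefly luciferase from ISG56 promoter only with Renilla not read in this screen; 0% = Sendai virus plus DMSO and 100% = medium plus DMSO without virus.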 The note with it: HEK293 RL24 IRF3 luciferase reporter, at 10 µM, stronger effect = higher value.
Experiment [8] is described as follows: TLR3 IRF3 reporter activation blockers – cell-based, poly I:C stimulus, luciferase, 10K MLSCN set, primary screen (AID 602277;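 active = inhibition of the reporter signal at or above 50%; inactive = inhibition below 50%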). The note with it: HEK293-TLR3 RL24 IRF3 luciferase reporter, at 10 µM, stronger effect = higher value. In general terms: A reporter such as luciferase makes a cellular process visible.

Activity calls are given as the source filed them.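 Rule for the calls, unless noted: active = inhibition at or above 50% at 10 µM; inactive = inhibition below 50%.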

Turning to `CCOC(=O)c1cc(C)sc1N1C(=O)C2C3C=CC(C3)C2C1=O` (centres undefined), in experiment [1], the cell count turned out to be 223. The inhibition (as a rule, the drop in the measured response relative to a control, in per cent) was 3.3% (inactive) in experiment [1], -37% (inactive) in experiment [3], 16.2% (inactive) in experiment [7] and 15.2% (inactive) in experiment [8]. Moreover, the inhibition of aggregation in experiment [2] was -17.4% (inactive). Also, the nuclei count in experiment [2] stood at 97.5%; in experiment [3], 138%. For the same compound, the fluorescence slope in experiment [4] was -0.543 (inactive). Moreover, in experiment [5], the NADPH fluorescence slope was -8.1e-05 (inactive). The slope in experiment [6] is 0.00512 (inactive).

Consider `CCS(=O)(=O)N1CCC(C(=O)NC2CCCCCCC2)CC1`, for which the cell count in experiment [1] is 649. The inhibition in experiment [1] is -9.4% (inactive); in experiment [3] it was -113% (inactive); in experiment [7], -13% (inactive); in experiment [8], -6.47% (inactive). The inhibition of aggregation in experiment [2] is -9.5% (inactive). Besides, the figures for the nuclei count in experiment [2] and in experiment [3] were 104% and 128%, respectively. The fluorescence slope in experiment [4] is -0.378 (inactive). Besides, the NADPH fluorescence slope in experiment [5] is 1.4e-05 (inactive). Moreover, the slope in experiment [6] was 0.00549 (inactive).

Regarding `CCOc1cc2[nH]c(=O)n(CCC(=O)NCCc3ccc(OC)c(OC)c3)c(=O)c2cc1OCC`, in experiment [1], the cell count was 313. Moreover, the inhibition in experiment [1] was -2.1% (inactive); in experiment [3] it was -19.2% (inactive); in experiment [7], 8.69% (inactive); in experiment [8] it was 16.7% (inactive). For the same compound, in experiment [2], the inhibition of aggregation is -0.3% (inactive). Also, the nuclei count in experiment [2] was 103%; in experiment [3], 122%. The fluorescence slope in experiment [4] is -0.514 (inactive). Moreover, the NADPH fluorescence slope in experiment [5] was 2.8e-05 (inactive). For the same compound, the slope in experiment [6] was 0.00653 (inactive).

As for `COc1cc(NC(=O)Cc2ccccc2OC)cc(OC)c1`, the cell count in experiment [1] is 575. Also, the inhibition in experiment [1] was -4.8% (inactive); in experiment [3] it was -96.9% (inactive); in experiment [7] it was -19% (inactive); in experiment [8], -15% (inactive). Besides, the inhibition of aggregation in experiment [2] is 9.8% (inactive). Besides, the nuclei count in experiment [2] was found to be 81.8%; in experiment [3], 87.6%. Also, in experiment [4], the fluorescence slope was -0.452 (inactive). Besides, the NADPH fluorescence slope in experiment [5] was -2e-05 (inactive). Also, the slope in experiment [6] was 0.00483 (inactive).

For `Nc1nnc(C(=O)c2ccccc2N)s1`, the cell count in experiment [1] worked out at 384. In addition, the inhibition in experiment [1] is -5.3% (inactive); in experiment [3], -41.8% (inactive); in experiment [7], -1.19% (inactive); in experiment [8], -4.86% (inactive). For the same compound, in experiment [2], the inhibition of aggregation was -21% (inactive). Moreover, the figures for the nuclei count in experiment [2] and in experiment [3] were 99.9% and 106%, respectively. In addition, the fluorescence slope in experiment [4] was -0.438 (inactive). Also, in experiment [5], the NADPH fluorescence slope is -0.000136 (inactive). In addition, the slope in experiment [6] is 0.00502 (inactive).

With `O=C(O)COc1ccc(S(=O)(=O)NCCc2ccccc2)cc1`, in experiment [1], the cell count amounted to 596. The inhibition in experiment [1] was -0.8% (inactive); in experiment [3], -54.3% (inactive); in experiment [7] it was 13% (inactive); in experiment [8], 24.1% (inactive). For the same compound, the inhibition of aggregation in experiment [2] is 20.5% (inactive). Moreover, the nuclei count was 81.4% in experiment [2] and 119% in experiment [3]. Also, the fluorescence slope in experiment [4] was -0.543 (inactive). Besides, the NADPH fluorescence slope in experiment [5] is -6.9e-05 (inactive). The slope in experiment [6] is 0.00764 (inactive).

As for `CCCCC(=O)NCCc1cc2c(C)ccc(C)c2[nH]c1=O`, the cell count in experiment [1] was 699. The inhibition in experiment [1] is -1% (inactive); in experiment [3] it was -13.4% (inactive); in experiment [7] it was 10.6% (inactive); in experiment [8] it was 22.7% (inactive). Moreover, the inhibition of aggregation in experiment [2] was -22.4% (inactive). The nuclei count in experiment [2] was 105%; in experiment [3], 102%. Also, in experiment [4], the fluorescence slope is -0.552 (inactive). In addition, the NADPH fluorescence slope in experiment [5] was -3.7e-05 (inactive). Besides, the slope in experiment [6] was 0.00563 (inactive).

With `COc1ccccc1CN1CCCC(C(=O)N(C)Cc2ccccc2)C1` (centres undefined), the cell count in experiment [1] is 739. For the same compound, the inhibition in experiment [1] is -3.4% (inactive); in experiment [3], -218% (inactive); in experiment [7] it was 7.15% (inactive); in experiment [8], 33.5% (inactive). Besides, in experiment [2], the inhibition of aggregation was 23.6% (inactive). In addition, the nuclei count in experiment [2] was determined as 99.1%; in experiment [3], 126%. For the same compound, the fluorescence slope in experiment [4] is -0.37 (inactive). Moreover, the NADPH fluorescence slope in experiment [5] was -9.6e-06 (inactive). In experiment [6], the slope is 0.00506 (inactive).

`CC1CCN(S(=O)(=O)c2cn(CC(=O)N3CCN(C)CC3)c(=O)c3ccccc23)CC1`: the cell count in experiment [1] came to 278. The inhibition in experiment [1] is -8.5% (inactive); in experiment [3], -28.3% (inactive); in experiment [7] it was 0.28% (inactive); in experiment [8], 17.6% (inactive). In addition, the inhibition of aggregation in experiment [2] was -2.7% (inactive). The nuclei count in experiment [2] amounted to 91.6%; in experiment [3], 121%. Also, the fluorescence slope in experiment [4] was -0.604 (inactive). Moreover, the NADPH fluorescence slope in experiment [5] was 5.5e-06 (inactive). Further, in experiment [6], the slope is 0.00569 (inactive).

In the case of `Cc1ccc2c(C)nc(NC3=NCN(C(C)C)CN3)nc2c1`, the cell count in experiment [1] came to 604. The inhibition is 4.7% (inactive) in experiment [1], -33.7% (inactive) in experiment [3], 11.3% (inactive) in experiment [7] and 14.9% (inactive) in experiment [8]. For the same compound, the inhibition of aggregation in experiment [2] was 5.5% (inactive). Besides, the nuclei count amounted to 93.5% in experiment [2] and 125% in experiment [3]. In experiment [4], the fluorescence slope is -0.543 (inactive). For the same compound, in experiment [5], the NADPH fluorescence slope is 1.2e-05 (inactive). Moreover, the slope in experiment [6] is 0.0049 (inactive).

For the compound `CCOC(=O)CSc1nnc([C@H](CC(C)C)NC(=O)OC(C)(C)C)o1`, the cell count in experiment [1] was 696. Moreover, the inhibition is 6.5% (inactive) in experiment [1], 13.7% (inactive) in experiment [3], 13.5% (inactive) in experiment [7] and 14.4% (inactive) in experiment [8]. Besides, the inhibition of aggregation in experiment [2] was 23.3% (inactive). Besides, the nuclei count worked out at 81.4% in experiment [2] and 104% in experiment [3]. Besides, the fluorescence slope in experiment [4] was -0.501 (inactive). In addition, in experiment [5], the NADPH fluorescence slope was -1.8e-05 (inactive). For the same compound, in experiment [6], the slope was 0.0048 (inactive).

Turning to `CCOC(=O)c1c(C)n(OCc2ccccc2)c2ccc3c(no[n+]3[O-])c12`, in experiment [1], the cell count worked out at 437. The inhibition in experiment [1] is 4% (inactive); in experiment [3] it was 8.8% (inactive); in experiment [7], 2.55% (inactive); in experiment [8], 13.2% (inactive). Also, the inhibition of aggregation in experiment [2] is 2.1% (inactive). The results for the nuclei count in experiment [2] and in experiment [3] were 104% and 111%, respectively. Further, the fluorescence slope in experiment [4] was -0.484 (inactive). Besides, the NADPH fluorescence slope in experiment [5] was -1e-05 (inactive). The slope in experiment [6] was 0.00638 (inactive).

As to `Nc1cc(CN2C(=O)c3ccccc3C2=O)cc(Cl)c1O`, the cell count in experiment [1] came to 451. The inhibition was -1.8% (inactive) in experiment [1], -74.6% (inactive) in experiment [3], 12.8% (inactive) in experiment [7] and 36.4% (inactive) in experiment [8]. In addition, in experiment [2], the inhibition of aggregation was 14.9% (inactive). In addition, the values for the nuclei count in experiment [2] and in experiment [3] were 100% and 159%, respectively. In experiment [4], the fluorescence slope is -0.401 (inactive). Also, the NADPH fluorescence slope in experiment [5] is -5.2e-05 (inactive). In addition, the slope in experiment [6] is 0.00582 (inactive).

Regarding `CS(=O)(=O)C1=C(O)C(=O)N(c2ccccc2)C1c1ccccc1` (centres undefined), the cell count in experiment [1] turned out to be 415. Further, the inhibition in experiment [1] was -6% (inactive); in experiment [3] it was -41.9% (inactive); in experiment [7], -1.92% (inactive); in experiment [8] it was 26.4% (inactive). In addition, the inhibition of aggregation in experiment [2] was -10.4% (inactive). In addition, the nuclei count in experiment [2] worked out at 103%; in experiment [3] it was 132%. Further, the fluorescence slope in experiment [4] was -0.439 (inactive). For the same compound, the NADPH fluorescence slope in experiment [5] is 1.7e-05 (inactive). For the same compound, the slope in experiment [6] was 0.00632 (inactive).
